Source: PMC9838217, “Structure of SALL4 zinc finger domain reveals link between AT-rich DNA binding and Okihiro syndrome”
Residue numbers refer to the chain shown, from its start.

Key:
Assay in all cases: HT-SELEX; high values mean tight binding
Details in all cases: protein: recombinant; vector His6-GST; dsDNA, one strand shown
SALL4 ZFC4 WT (HT-SELEX) = target: T1, SALL4 ZFC4 WT (HT-SELEX) (Mus musculus, UniProt Q8BX22 870-940)
T1 sequence: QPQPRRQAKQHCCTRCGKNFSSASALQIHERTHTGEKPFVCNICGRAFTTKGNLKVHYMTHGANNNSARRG
Method in brief: (§1)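 Binding signal is expressed as fold change in each canonical k-mer's read fraction over the initial random library. To obtain it, 1 µg of purified recombinant mouse SALL4 zinc finger cluster 4 (residues 870–940) was incubated for 10 min at room temperature with library DNA (1.5 µg first cycle, 200 ng later cycles) in 100 µl of 10 mM Tris–HCl pH 7.5, 50 mM NaCl, poly(dI-dC) and DTT. Ni2+ bead-captured complexes went through washing, PCR amplification and reselection for up to 6 cycles, in triplicate, before MiSeq sequencing and scanning for 6-mers.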

[1] = target: T2, SALL4 ZFC4 R900W (HT-SELEX) (Mus musculus, UniProt Q8BX22 870-940, R900W)
T2 sequence: T1 sequence with R31W
Method in brief: as §1

[2] = target: T3, SALL4 ZFC4 G921D (HT-SELEX) (Mus musculus, UniProt Q8BX22 870-940, G921D)
T3 sequence: T1 sequence with G52D
Method in brief: as §1

Sequence	binding signal (SALL4 ZFC4 WT (HT-SELEX))	binding signal [1]	binding signal [2]
GCATCC	0.382 ± 0.0508 fold-change vs cycle 0	0.43 ± 0.0105 fold-change vs cycle 0	0.551 ± 0.0913 fold-change vs cycle 0
CAATAC	1.22 ± 0.0144 fold-change vs cycle 0	1.3 ± 0.0388 fold-change vs cycle 0	1.29 ± 0.0522 fold-change vs cycle 0
GACAAA	0.966 ± 0.023 fold-change vs cycle 0	1.08 ± 0.0338 fold-change vs cycle 0	1.1 ± 0.0293 fold-change vs cycle 0
GGTGGA	0.462 ± 0.0279 fold-change vs cycle 0	0.536 ± 0.0251 fold-change vs cycle 0	0.619 ± 0.0493 fold-change vs cycle 0
CCATCA	0.823 ± 0.0184 fold-change vs cycle 0	0.957 ± 0.0265 fold-change vs cycle 0	0.949 ± 0.0116 fold-change vs cycle 0
AATCGA	1.08 ± 0.05 fold-change vs cycle 0	1.14 ± 0.0428 fold-change vs cycle 0	1.2 ± 0.0389 fold-change vs cycle 0
TAGCAA	1.14 ± 0.0337 fold-change vs cycle 0	1.17 ± 0.0822 fold-change vs cycle 0	1.21 ± 0.0899 fold-change vs cycle 0
AGCCAA	0.49 ± 0.0194 fold-change vs cycle 0	0.55 ± 0.00629 fold-change vs cycle 0	0.698 ± 0.0739 fold-change vs cycle 0
CGAGAA	0.725 ± 0.0428 fold-change vs cycle 0	0.818 ± 0.0294 fold-change vs cycle 0	0.857 ± 0.0383 fold-change vs cycle 0
AAATCT	1.82 ± 0.0976 fold-change vs cycle 0	1.85 ± 0.0812 fold-change vs cycle 0	1.72 ± 0.124 fold-change vs cycle 0
ATTACA	2.21 ± 0.144 fold-change vs cycle 0	2.06 ± 0.11 fold-change vs cycle 0	1.82 ± 0.177 fold-change vs cycle 0
ATGCCA	0.517 ± 0.0281 fold-change vs cycle 0	0.565 ± 0.0177 fold-change vs cycle 0	0.695 ± 0.0326 fold-change vs cycle 0
ATCTTA	2.21 ± 0.106 fold-change vs cycle 0	2.19 ± 0.133 fold-change vs cycle 0	1.92 ± 0.224 fold-change vs cycle 0
ACCACC	0.457 ± 0.039 fold-change vs cycle 0	0.514 ± 0.0309 fold-change vs cycle 0	0.616 ± 0.0424 fold-change vs cycle 0
CAACTA	1.19 ± 0.0469 fold-change vs cycle 0	1.31 ± 0.0705 fold-change vs cycle 0	1.29 ± 0.0584 fold-change vs cycle 0
ATGACC	0.806 ± 0.0726 fold-change vs cycle 0	0.891 ± 0.0488 fold-change vs cycle 0	0.947 ± 0.065 fold-change vs cycle 0
TATCCA	1.41 ± 0.0597 fold-change vs cycle 0	1.44 ± 0.0638 fold-change vs cycle 0	1.34 ± 0.0962 fold-change vs cycle 0
ATAGCC	0.53 ± 0.0341 fold-change vs cycle 0	0.6236 ± 0.00564 fold-change vs cycle 0	0.747 ± 0.062 fold-change vs cycle 0
AATGGT	1.28 ± 0.0798 fold-change vs cycle 0	1.35 ± 0.0595 fold-change vs cycle 0	1.32 ± 0.061 fold-change vs cycle 0
CCAGTA	0.785 ± 0.049 fold-change vs cycle 0	0.922 ± 0.0301 fold-change vs cycle 0	0.962 ± 0.0332 fold-change vs cycle 0
ACATTC	1.29 ± 0.0367 fold-change vs cycle 0	1.44 ± 0.0794 fold-change vs cycle 0	1.37 ± 0.0959 fold-change vs cycle 0
AAGTTG	1.18 ± 0.062 fold-change vs cycle 0	1.32 ± 0.0296 fold-change vs cycle 0	1.29 ± 0.0737 fold-change vs cycle 0
CCTTAA	1.32 ± 0.0558 fold-change vs cycle 0	1.49 ± 0.018 fold-change vs cycle 0	1.37 ± 0.0901 fold-change vs cycle 0
TGTTAA	1.94 ± 0.0917 fold-change vs cycle 0	2 ± 0.113 fold-change vs cycle 0	1.77 ± 0.143 fold-change vs cycle 0
TAAGTA	2.21 ± 0.113 fold-change vs cycle 0	2.23 ± 0.16 fold-change vs cycle 0	1.89 ± 0.229 fold-change vs cycle 0
ACTGAC	0.782 ± 0.026 fold-change vs cycle 0	0.909 ± 0.0341 fold-change vs cycle 0	0.934 ± 0.016 fold-change vs cycle 0
AGAGAA	1.42 ± 0.0467 fold-change vs cycle 0	1.64 ± 0.0726 fold-change vs cycle 0	1.46 ± 0.11 fold-change vs cycle 0
CTCACA	0.786 ± 0.0522 fold-change vs cycle 0	0.895 ± 0.0341 fold-change vs cycle 0	0.9459 ± 0.00888 fold-change vs cycle 0
CAACCG	0.334 ± 0.0164 fold-change vs cycle 0	0.389 ± 0.015 fold-change vs cycle 0	0.509 ± 0.0746 fold-change vs cycle 0
AAACAT	1.93 ± 0.14 fold-change vs cycle 0	1.88 ± 0.0797 fold-change vs cycle 0	1.72 ± 0.14 fold-change vs cycle 0
